Screens (PubChem BioAssay)
p97 ATPase inh: blocks human p97 ATPase activity | recombinant p97 ATPase, Kinase-Glo ATP luminescence, 3 h | inhibition, % at 8 µM | actives 0.42% (n = 220,000) | AID 1481; in the data active = inhibition above about 15%;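 also: 0% = DMSO vehicle and 100% = wells lacking enzyme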
Target sequence (P55072 whole entry, looked up): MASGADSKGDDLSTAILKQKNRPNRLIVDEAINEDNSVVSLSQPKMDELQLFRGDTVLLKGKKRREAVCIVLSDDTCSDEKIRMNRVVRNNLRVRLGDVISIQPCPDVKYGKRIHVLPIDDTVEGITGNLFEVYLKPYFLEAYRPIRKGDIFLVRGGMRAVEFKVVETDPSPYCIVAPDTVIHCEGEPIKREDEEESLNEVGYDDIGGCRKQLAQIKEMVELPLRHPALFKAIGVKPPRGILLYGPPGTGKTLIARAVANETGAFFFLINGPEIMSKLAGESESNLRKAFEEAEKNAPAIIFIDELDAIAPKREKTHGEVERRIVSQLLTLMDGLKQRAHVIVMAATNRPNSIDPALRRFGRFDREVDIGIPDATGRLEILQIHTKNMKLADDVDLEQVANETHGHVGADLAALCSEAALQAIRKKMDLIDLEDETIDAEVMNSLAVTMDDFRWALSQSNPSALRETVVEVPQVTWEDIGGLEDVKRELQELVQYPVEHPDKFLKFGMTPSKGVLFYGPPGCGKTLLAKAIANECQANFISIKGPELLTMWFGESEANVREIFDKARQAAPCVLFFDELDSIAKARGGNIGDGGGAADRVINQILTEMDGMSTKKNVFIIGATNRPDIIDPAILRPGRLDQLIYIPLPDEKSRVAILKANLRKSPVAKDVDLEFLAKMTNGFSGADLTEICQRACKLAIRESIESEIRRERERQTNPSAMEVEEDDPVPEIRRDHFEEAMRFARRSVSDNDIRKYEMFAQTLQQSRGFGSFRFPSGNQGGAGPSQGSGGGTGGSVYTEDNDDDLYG
Insulin prom inh: TRM-6 insulin promoter activity inhibition. TRM-6 cells (human fetal islet line), insulin promoter-eGFP reporter, imaging; reporter expression induced with tamoxifen. inhibition, % at 2 µM. actives 0.9% (n = 130,000). AID 1273;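 active = inhibition above the mean plus 3 SD, with well images judged a real hit on visual review, cut at about 60% in these data, passing the limit was not always enough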
L major viab: reduces viability of Leishmania major promastigotes; inhibition, % at 10 µM; actives 9% (n = 200,000); resazurin fluorescence viability; AID 1063; in the data active = inhibition above about 50%;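 also: promastigotes grown with compound for 44 hours at 28 °C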
HCT116 PTEN-null: PTEN-deleted cell growth suppression | HCT116 PTEN-null viability, CellTiter-Glo, 60 h; stronger effect = lower value | viability, % at 10 µM | actives 1.2% (n = 140,000);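 active = viability at or below a set limit, 4 SD under the median of all tested compounds, cut at about 3.7% in these data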;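 also: PTEN knockout HCT116 line with beta catenin targeted HCT116 as companion control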
ROMK mod: modulators of human ROMK potassium channel; AID 1918; B-score at 10 µM; actives 2% (n = 130,000); Tet-inducible ROMK, thallium flux fluorescence; actives lie on both sides; P48048;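 active = signal ratio slope over the read window, or its plate-corrected B-score, at least 3 SD from the plate mean, either direction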;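 also: B-score of the F/F0 ratio slope over 7 to 12 s after thallium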
bCat KO growth: beta-catenin-lacking colon tumor cell growth suppression. HCT116 beta-catenin knockout viability, CellTiter-Glo, 60 h; stronger effect = lower value. viability, % at 10 µM. actives 1.5% (n = 140,000). AID 818;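 active = viability at or under a set limit, the compound median less 4 SD, cut at about 6% in these data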;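 also: 0% = Hyamine 1622 control at 20 µM and 100% = untreated cell control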
* marks the source's active call; other numbers are inactive results; i = inactive; · = no result given. In the library only some 10% were active in any assay of this set; here they are far more common.

SMILES	p97 ATPase inh	Insulin prom inh	L major viab	HCT116 PTEN-null	ROMK mod	bCat KO growth
Oc1c(N=NC(=S)Nc2ccccc2F)c2ccccc2n1Cc1cccc(Cl)c1	0.5	·	83.0*	·	-0.222	·
O=C(Cn1cccc1C(=O)c1ccccc1)NCc1cccc(Cl)c1	1.7	-386.7	7.5	·	0.279	·
CCN1CCN(CCNC(=O)CSCc2nc(-c3ccc(OC)c(OC)c3)oc2C)CC1	-2.3	-38.9	87.6*	99.8	0.92	92.1
CSc1ccc(CN2CCC(CO)(Cc3ccc(Cl)cc3)CC2)cc1	-6.3	·	87.0*	·	-2.98	·
Cc1ccc(C)c(Cn2cnc3c(cnn3C(C)(C)C)c2=O)c1	-2.7	33.3	6.3	64.9	-1.05	66.6
c1ccc(-c2noc(CN3CCN(c4cnccn4)CC3)n2)cc1	-3.1	·	2.9	·	1.42	·
COc1cccc(C(=O)NCC(c2cccnc2)N2CCN(c3ccccc3OC)CC2)c1 (centres undefined)	1.9	·	88.3*	69.8	·	75.2
COc1ccc(-c2csc(NC(=O)CSc3nc(C)nc4sc(C(=O)O)c(C)c34)n2)cc1	1.9	·	·	·	·	·
COc1ccc(/C=C(/NC(=O)c2ccc([N+](=O)[O-])cc2)C(=O)NCCCN(C)C)cc1	3.9	27.8	1.6	·	0.0076	·
CC(C)C[C@H](NC(=O)OC(C)(C)C)c1nnc(SCc2cccc(F)c2)o1	0.3	-48.4	68.5*	72.1	·	70.5
COc1ccccc1N1CCN(C(CNS(C)(=O)=O)c2cccnc2)CC1 (centres undefined)	2.3	-44.4	17.1	·	0.525	·
CC(C)(C)CC(C)(C)NC(=O)/C=C/C(=O)O	-5.6	·	·	·	·	·
COc1cc(OC)cc(-c2nc3ccccc3c(=O)n2OC(=O)c2ccc(Br)cc2)c1	-3.2	16.7	50.2*	85.7	0.325	87.4
COc1ccc(C(C)=O)cc1COC(=O)c1c(C)noc1C	-0.9	·	-4.1	62.0	·	68.1
CC1CC(C)(C)N2C(=O)C3(Nc4ccccc4S3)c3cccc1c32 (centres undefined)	-4.9	12.5	32.0	70.7	0.977	74.2
CCCCC(O)(CCN1CCOCC1)c1ccc(Cl)cc1 (centres undefined)	-0.3	-50.0	76.3*	74.9	-0.417	72.7
CCN(CC)CCCOc1ccc(C)cc1Br	-4.5	·	93.7*	71.5	0.0421	75.9
CCOc1cc(CNC(C)(C)CO)cc(Br)c1OCc1ccc(Cl)cc1Cl	-2.4	13.8	99.9*	0.8*	·	0.8*
C[C@]12CCC3c4ccc(OCC(=O)O)cc4CCC3C1CCC2=O (some centres undefined)	-1.5	·	·	·	·	·
COc1ccc(/C=N/Nc2cc(C)nc(-n3nc(C)cc3C)n2)c(OC)c1	-0.6	·	99.5*	2.4*	·	2.6*
Cc1ccc(S(=O)(=O)N(CC(=O)NCc2ccco2)Cc2ccccc2F)cc1	0.7	-46.0	92.7*	98.0	·	91.2
FC(F)Oc1ccc(NC(=S)NNc2ccnc3cc(Cl)ccc23)cc1	6.1	·	4.8	·	0.994	·
Cn1c(=S)[nH]c2scc(-c3cccs3)c2c1=O	-4.5	·	-3.0	·	4.01*	·
Cc1ccc(S(=O)(=O)N(C(=O)c2ccco2)c2cc3sc(=O)oc3c3ccccc23)cc1	8.0	-17.2	97.7*	63.6	·	61.6
CCn1c(NCc2ccccc2NS(=O)(=O)c2ccc(C)cc2)nc2ccccc21	1.5	11.5	71.8*	63.8	0.125	72.1
SMILES	p97 ATPase inh	Insulin prom inh	L major viab	HCT116 PTEN-null	ROMK mod	bCat KO growth
CSC1=NC(C)(C)C=C(/C=C/c2c(Cl)cccc2Cl)N1	0.0	-21.4	58.3*	·	-0.0335	·
CCS(=O)(=O)c1nc2ccccc2n1Cc1ccccn1	4.4	37.5	-4.9	·	1.31	·
Cc1c(C(=O)Oc2ccc(F)cc2)sc2ncn(Cc3cccc(F)c3)c(=O)c12	8.5	8.0	50.9*	93.8	1.04	95.3
Cc1oc2c(c1C(=O)N1CCC(C)CC1)C(=O)c1ccccc1C2=O	5.1	21.9	99.5*	1.5*	-0.0262	1.6*
COc1cccc(NC(=S)N(CCCN2CCOCC2)C(C)c2cc3ccccc3o2)c1 (centres undefined)	2.9	-33.3	97.0*	·	-0.749	·
CCOc1ccc2c(C)c(C)c(=O)oc2c1OCC	-2.9	·	9.5	90.9	1.61	89.4
CC(=O)C1C(c2ccc(Br)cc2)C2C(C)=NN=C2CC1(C)O (centres undefined)	2.2	·	-7.6	93.6	·	87.9
O=C1CSC(c2ccccc2)N1c1nnc(C23CC4CC(CC(C4)C2)C3)s1 (centres undefined)	2.9	28.6	-0.9	76.7	1.02	80.2
CCOC(=O)c1cc2c(=O)n3cccc(C)c3nc2n(Cc2ccco2)c1=NC(=O)c1cccnc1	-1.2	-108.3	86.1*	96.6	·	75.7
Cc1cc(NC(=O)c2ccc(C#N)cc2)on1	1.4	·	-1.3	·	·	·
Cc1[nH]n2c(=O)c3c(nc2c1-c1cccc2ccccc12)CCC3	-0.3	8.3	-2.0	26.7	·	29.4
COc1ccc(CC(=O)NNC(=O)COc2ccc(Br)cc2C)cc1OC	1.9	23.1	-4.9	92.2	0.312	87.9
O=c1[nH]c(-c2ccccn2)nc2ccccc12	4.3	·	6.6	16.7	0.0698	20.1
O=C1Nc2ccc([N+](=O)[O-])cc2OC1CCN1CCN(Cc2ccc3c(c2)OCO3)CC1 (centres undefined)	0.3	·	-5.7	·	-0.35	·
Cc1ccc(S(=O)(=O)NNc2ccccc2)c(C)c1	4.4	34.5	16.1	97.0	·	87.5
Cc1ccc2nc(SCC(=O)c3ccc4c(c3)OCO4)[nH]c2c1	0.8	0.0	83.7*	89.3	·	108.6
N#Cc1nnn(-c2ccc(Cl)cc2)c1N	5.4	·	-4.8	·	·	·
CC1C/C(=C/c2cccn2C)C(=O)/C(=C/c2cccn2C)C1 (centres undefined)	-2.8	-91.7	86.3*	10.7	·	3.8*
CC(C)C(C(=O)OCC(=O)c1ccccc1)N1C(=O)C2C3C=CC(C3)C2C1=O (centres undefined)	0.4	-57.9	-7.3	·	-0.0238	·
COc1cccc(C=Nc2ccccc2C(=O)Nc2ccccc2)c1O	5.7	-9.1	51.9*	89.1	0.0734	93.6
O=C(Nc1ccc(N2CCCC2)cc1)c1ccc(Br)o1	3.8	-84.2	15.2	93.3	·	102.6
O=C(NCc1ccco1)N1c2ccccc2Sc2ccccc21	3.2	-28.6	62.2*	96.2	0.00353	90.4
CCCCN(CCCC)CCNC(=O)Cc1nc2c(c(=O)[nH]c(=O)n2C)n1C	-3.7	-81.2	0.0	88.2	0.0334	81.7
COc1cc(CNCCO)cc(Br)c1OCc1cccs1	-6.3	3.6	87.8*	78.0	·	76.3
